A short description of assay [1]: anti-His antibody binders, primary screen, artefact control for SMM control protein annotation, biochemical, small-molecule microarray, 635 nm fluorescence (AID 1128).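 Note: score merges feature fluorescence with signal-to-noise for each printed compound spot.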 The following applies: anti-His Alexa647 antibody binding, higher = more signal.
Assay [2] relates to Human papillomavirus type 1a E7 protein (residues 1-88). The experiment in a line: HPV1a E7 small-molecule binders, primary screen, biochemical, small-molecule microarray, residues 1-88, 635 nm (AID 1129). The conditions noted are these: small-molecule microarray binding, fluorescence 635 nm; higher = more signal.
Assay [3] addresses Focal adhesion kinase 1 (Homo sapiens) (UniProt Q05397). The experiment in a line: small-molecule microarray binders of FAK, primary screen, biochemical, 635/667 nm fluorescence, BSA, DTT (AID 1130).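 Note: composite of spot emission at 667 nm and signal to noise over triplicate slides.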 The conditions noted are these: PTK2 binding, 635 nm fluorescence, higher = more signal.
For assay [4], the system named is Fibrinogen (Alexa647-labelled). The experiment in a line: fibrinogen binders on compound microarrays, profiling panel, artefact control for SMM control-protein annotation, biochemical, small-molecule microarray, 635/667 nm fluorescence (AID 1131).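 Note: z-score merges 667 nm fluorescence with per-spot signal-to-noise over triplicate slides.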 The following applies: fibrinogen-A647 binding fluorescence, higher = more signal.
The target of assay [5] is Follistatin (Homo sapiens) (UniProt P19883). Nature of the assay: follistatin binders on small-molecule microarrays, primary screen, biochemical, small-molecule microarray, 635/667 nm fluorescence (AID 1132). The following applies: FST binding, 635 nm fluorescence, higher = more signal.
For assay [6], the target named is Fibroblast growth factor 2 (Homo sapiens) (UniProt P09038). Nature of the assay: FGF2 binders on small-molecule microarrays, primary screen, biochemical, small-molecule microarray, 635/667 nm fluorescence (AID 1133). The conditions noted are these: small-molecule microarray binding, FGF2, fluorescence 635/667; higher = more signal.
The nature of assay [7]: mitochondrial membrane potential change in A549 cells, profiling panel, cell-based, JC-1 fluorescence, basal, 24 h, 100 nL (AID 1138).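 Note: A549 lung adenocarcinoma cells under basal conditions with no added stimulus; test concentration not given here.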 The following applies: higher = more signal.
For another assay, the system named is Lefty1. The experiment in a line: Lefty1 binders on small-molecule microarrays, primary screen, biochemical, small-molecule microarray, 635/667 nm fluorescence (AID 1139). The following applies: small-molecule microarray binding, fluorescence 635/667; higher = more signal.
The subject of assay [8] is wheat germ agglutinin (Triticum aestivum), Alexa647-labelled. Nature of the assay: wheat germ agglutinin binders on compound microarrays, profiling panel, artefact control for SMM control-protein annotation, biochemical, small-molecule microarray, 635/667 nm fluorescence (AID 1140).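 Note: score merges 667 nm feature emission with signal to noise over triplicate slides.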 The following applies: WGA-A647 binding, 635 nm fluorescence, higher = more signal.
For assay [9], the target named is Luciferin 4-monooxygenase (Photinus pyralis) (UniProt P08659). Nature of the assay: firefly luciferase enzyme inhibitors, primary screen, biochemical, luminescence, purified enzyme, 2006 set (AID 1141).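 Note: cell-free assay with purified firefly luciferase at 100 ng per well in PBS; test concentration not given here.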 The following applies: SteadyGlo luminescence, 30 min, higher = more signal, called active from +8 up or from −8 down.
Assay [10] deals with Wnt5a (protein binding on small-molecule microarray). The experiment in a line: Wnt5a binders on small-molecule microarray, primary screen, biophysical, 635/667 nm fluorescence (AID 1142).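 Note: fluorescence read at 667 nm with signal to noise per printed feature.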 The following applies: 635 nm fluorescence, higher = more signal.
A short description of assay [11]: cell viability in Huh7 cells, primary screen, cytotoxicity control for HCV replication inhibitor project, CellTiter-Glo luminescence, basal, 48 h (AID 1143).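 Note: Huh7 hepatoma cells carrying a hepatitis C replication reporter with no stimulus; test concentration not given here.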 The following applies: Huh7 HCV replicon, higher = more signal, called active from +8 up or from −8 down. (In general: ATP-based viability assays read luminescence as a measure of living cells.)
The nature of assay [12]: P. aeruginosa biofilm formation inhibitors, primary screen, PAO1 strain, BacTiter-Glo luminescence, LB-PBS (AID 1144). The conditions noted are these: 12 h, higher = more signal.
Assay [13] is described as follows: CREB reporter modulators without forskolin, primary screen, cell-based, PC12, CRE-LacZ reporter, unstimulated (AID 1145). The conditions noted are these: no forskolin, luminescence, 4.5 h, higher = more signal, called active from +8 up or from −8 down.
Assay [14] in a line: CREB reporter modulators under forskolin, primary screen, cell-based, PC12, CRE-LacZ reporter, forskolin-stimulated (AID 1146).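 Note: PC12 cells with 6xCRE LacZ reporter stimulated by forskolin 10 µM; beta-galactosidase reporter signal reflecting CREB driven transcription.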 The conditions noted are these: luminescence, 4.5 h, higher = more signal, called active from +8 up or from −8 down.
The target of assay [15] is Streptavidin (Streptomyces avidinii) (UniProt P22629). The experiment in a line: streptavidin binders on small-molecule microarray, primary screen, artefact control for SMM compound annotation, biophysical, 635/667 nm fluorescence (AID 1147).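 Note: signal reflects streptavidin binding to arrayed compounds as a control protein.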 The conditions noted are these: streptavidin binding, higher = more signal.
Assay [16] is described as follows: small-molecule binders of probe aInhba, primary screen, biochemical, small-molecule microarray, 635/667 nm fluorescence (AID 1148).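 Note: score merges 667nm spot fluorescence with signal-to-noise for antibody binding to printed compounds.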 The following applies: higher = more signal.
For assay [17], the target named is Torsin-1A (Homo sapiens) (UniProt O14656). Nature of the assay: torsin A binders from cell lysate, primary screen, small-molecule microarray, wild-type, 635/667 nm (AID 1149). The conditions noted are these: COS7 hTOR1A-WT lysate, 635 nm fluorescence, higher = more signal.
Assay [18] has the same target. Nature of the assay: small-molecule binders of mutant TOR1A in lysate, primary screen, cell lysate, small-molecule microarray, COS7 lysate, 635/667 nm fluorescence (AID 1150).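 Note: score pools 667 nm emission and signal to noise measuring lysate protein binding.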 The conditions noted are these: COS7 hTOR1A mutant lysate, 635 nm fluorescence, higher = more signal.
Assay [19] deals with Sonic hedgehog protein (Shh). The experiment in a line: small-molecule binders of Shh protein, primary screen, biochemical, small-molecule microarray, 635/667 nm fluorescence (AID 1151).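 Note: Shh protein binding to compounds spotted on small-molecule microarray slides; score combines spot fluorescence intensity with signal-to-noise across triplicate slides.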 The conditions noted are these: small-molecule microarray binding, 635 nm fluorescence; higher = more signal.

The structures appear in SMILES notation. Several values for one entry are separate records, joined by “and”; a condition that tells them apart may be missing. Equal entries are not always repeated. Activity calls are given as the source filed them. Unless noted, the rule behind the calls is not given here.

The values below come from PubChem BioAssay.

Sequence of Luciferin 4-monooxygenase (Photinus pyralis) (P08659 whole entry, looked up): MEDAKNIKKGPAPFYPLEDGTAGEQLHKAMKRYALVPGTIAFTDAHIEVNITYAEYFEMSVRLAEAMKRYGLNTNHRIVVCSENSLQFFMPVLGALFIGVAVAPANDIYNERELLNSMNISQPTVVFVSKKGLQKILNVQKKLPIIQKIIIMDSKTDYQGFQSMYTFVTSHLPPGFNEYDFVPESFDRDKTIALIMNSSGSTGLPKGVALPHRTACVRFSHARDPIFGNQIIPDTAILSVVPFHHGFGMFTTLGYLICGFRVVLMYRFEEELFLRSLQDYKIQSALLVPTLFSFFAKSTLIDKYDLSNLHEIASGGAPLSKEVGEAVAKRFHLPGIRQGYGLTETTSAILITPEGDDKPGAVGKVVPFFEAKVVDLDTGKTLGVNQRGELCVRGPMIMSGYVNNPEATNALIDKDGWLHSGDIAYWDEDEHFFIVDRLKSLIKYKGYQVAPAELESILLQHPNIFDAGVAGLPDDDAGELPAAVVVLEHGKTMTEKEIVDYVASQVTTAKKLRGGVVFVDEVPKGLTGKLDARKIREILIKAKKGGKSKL
Sequence of Torsin-1A (Homo sapiens) (O14656 whole entry, looked up): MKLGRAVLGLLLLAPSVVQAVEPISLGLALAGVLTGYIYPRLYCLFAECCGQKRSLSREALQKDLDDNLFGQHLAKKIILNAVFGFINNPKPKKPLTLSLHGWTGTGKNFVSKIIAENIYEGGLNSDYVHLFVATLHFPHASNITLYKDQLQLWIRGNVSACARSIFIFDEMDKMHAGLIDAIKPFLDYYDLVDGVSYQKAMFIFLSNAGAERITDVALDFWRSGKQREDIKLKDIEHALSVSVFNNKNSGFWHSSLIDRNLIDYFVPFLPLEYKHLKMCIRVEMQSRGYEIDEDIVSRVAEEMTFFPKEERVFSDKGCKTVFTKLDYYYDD
Sequence of Focal adhesion kinase 1 (Homo sapiens) (Q05397 whole entry, looked up): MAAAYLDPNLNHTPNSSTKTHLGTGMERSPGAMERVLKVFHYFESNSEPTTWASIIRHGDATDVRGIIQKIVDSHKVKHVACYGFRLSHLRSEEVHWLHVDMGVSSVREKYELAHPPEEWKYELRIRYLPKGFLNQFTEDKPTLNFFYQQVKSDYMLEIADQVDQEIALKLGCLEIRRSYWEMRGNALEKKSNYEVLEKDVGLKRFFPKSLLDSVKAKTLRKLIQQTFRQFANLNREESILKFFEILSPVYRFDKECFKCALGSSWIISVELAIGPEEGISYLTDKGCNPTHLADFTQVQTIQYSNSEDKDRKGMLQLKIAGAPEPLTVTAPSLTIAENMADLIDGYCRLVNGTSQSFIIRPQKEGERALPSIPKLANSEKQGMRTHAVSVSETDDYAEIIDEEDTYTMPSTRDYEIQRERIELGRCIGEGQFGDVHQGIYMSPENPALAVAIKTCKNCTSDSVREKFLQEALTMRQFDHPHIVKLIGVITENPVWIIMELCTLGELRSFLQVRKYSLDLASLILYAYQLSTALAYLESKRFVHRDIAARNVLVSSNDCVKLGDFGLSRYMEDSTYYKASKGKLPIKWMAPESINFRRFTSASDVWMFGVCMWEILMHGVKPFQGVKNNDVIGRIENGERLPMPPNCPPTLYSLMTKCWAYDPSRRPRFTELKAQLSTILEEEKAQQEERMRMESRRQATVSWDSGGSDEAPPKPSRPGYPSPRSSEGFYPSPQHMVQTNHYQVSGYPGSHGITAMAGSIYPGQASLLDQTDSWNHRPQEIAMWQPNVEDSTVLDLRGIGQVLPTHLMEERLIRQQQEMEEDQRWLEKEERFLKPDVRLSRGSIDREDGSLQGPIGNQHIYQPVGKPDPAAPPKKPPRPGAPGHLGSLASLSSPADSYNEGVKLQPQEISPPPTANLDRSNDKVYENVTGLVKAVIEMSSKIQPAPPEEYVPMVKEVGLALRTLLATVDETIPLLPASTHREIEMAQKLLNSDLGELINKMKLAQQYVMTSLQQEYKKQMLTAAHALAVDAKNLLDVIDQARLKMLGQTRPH
Sequence of Fibroblast growth factor 2 (Homo sapiens) (P09038 whole entry, looked up): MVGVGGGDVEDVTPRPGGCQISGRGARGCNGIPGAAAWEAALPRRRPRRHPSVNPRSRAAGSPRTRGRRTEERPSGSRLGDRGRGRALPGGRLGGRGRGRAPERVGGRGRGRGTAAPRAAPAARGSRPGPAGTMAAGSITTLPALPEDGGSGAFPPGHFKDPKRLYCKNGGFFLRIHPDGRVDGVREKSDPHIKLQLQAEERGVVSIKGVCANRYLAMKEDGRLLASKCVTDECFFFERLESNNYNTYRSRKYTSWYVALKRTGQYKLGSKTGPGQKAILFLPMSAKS
Sequence of Follistatin (Homo sapiens) (P19883 whole entry, looked up): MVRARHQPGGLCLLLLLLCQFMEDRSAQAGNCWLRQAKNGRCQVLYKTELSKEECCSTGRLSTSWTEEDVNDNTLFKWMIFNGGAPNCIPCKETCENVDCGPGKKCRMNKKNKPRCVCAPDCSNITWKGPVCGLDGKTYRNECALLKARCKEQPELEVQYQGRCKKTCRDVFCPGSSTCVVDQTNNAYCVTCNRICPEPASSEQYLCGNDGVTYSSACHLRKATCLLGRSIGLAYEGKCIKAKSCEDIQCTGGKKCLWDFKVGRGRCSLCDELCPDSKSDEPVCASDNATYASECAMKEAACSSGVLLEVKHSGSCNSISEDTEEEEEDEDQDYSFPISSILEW
Sequence of Streptavidin (Streptomyces avidinii) (P22629 whole entry, looked up): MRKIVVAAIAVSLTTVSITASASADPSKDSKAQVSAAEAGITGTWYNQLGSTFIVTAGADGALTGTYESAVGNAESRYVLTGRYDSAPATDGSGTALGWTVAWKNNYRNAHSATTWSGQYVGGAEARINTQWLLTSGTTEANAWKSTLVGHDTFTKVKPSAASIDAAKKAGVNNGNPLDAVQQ

Regarding `CC(CO)N1C(=O)[C@@H]2C3C(=O)OCCC=C[C@H]3OC23C=CCN(Cn2nnc4ccccc42)C(=O)[C@@H]13` (stereo not given in full), the composite z-score in assay [1] is 0.398 and 1.77; in assay [2], -0.66 and 0.136; in assay [3], -0.244 and -0.0494; in assay [4], -0.332 and -0.0118; in [5], -0.93 and 0.345; in assay [6] it was -1.31 and -0.224. Besides, the composite z-score is -1.34 and 0.247 in the assay on Lefty1; -0.711 and -0.23 in [8]; -0.757 and 0.0538 in assay [10]; -0.909 and -0.228 in [15]; -0.0675 and -0.0405 in assay [16]; -1.13 and 1.95 with Torsin-1A (Homo sapiens) [17]. For the same compound, the composite z-score in the assay with Torsin-1A (Homo sapiens) [18] is -0.987 and 0.603; in assay [19], -1.26 and 0.935. The z-score in assay [7] is -0.469 and -0.766; in [9] it was 0.0511 (inactive) and 0.399 (inactive); in assay [11], -0.095 (inactive) and -0.464 (inactive); in [12], 0.422 (inactive) and -0.131 (inactive); in [13], -0.208 (inactive) and -1.44 (inactive); in assay [14], -0.372 (inactive) and 0.774 (inactive).
As for `C=CCN(C(=O)C1N(c2ccc(CCO)cc2)C(=O)C2C(C(=O)O)C3C=CC21O3)c1ccc(OC)cc1` (stereo not given), the composite z-score was 0.0218 and -0.668 in assay [1]; -0.304 and -0.769 in assay [2]; 0.0134 and -1.17 in [3]; -0.369 and -1.3 in assay [4]; -0.697 and -0.794 in [5]; -1.24 and -1.75 in assay [6]. Moreover, the composite z-score was -0.708 and -0.967 in the assay on Lefty1; 0.0183 and -0.967 in [8]; -0.416 and -0.717 in assay [10]; -0.683 and -1.98 in assay [15]; -0.0066 and -0.311 in [16]; -1.29 and -2.7 with Torsin-1A (Homo sapiens) [17]. The composite z-score was -0.584 and -1.23 with Torsin-1A (Homo sapiens) [18]; -0.141 and -1.28 in [19]. Also, the z-score in assay [7] was -0.742 and -0.718; in [9], -0.622 (inactive) and 2.07 (inactive); in assay [11], -0.0172 (inactive) and -1.2 (inactive); in assay [12], -0.143 (inactive) and -1.34 (inactive); in [13] it was 0.333 (inactive) and -1.97 (inactive); in assay [14], -0.0772 (inactive) and -0.526 (inactive).
`C#CCN1C(/C=C/c2ccccc2)C(=O)OC[C@H]1c1ccccc1` (stereo not given in full): the composite z-score was 0.195 and 0.338 in assay [1]; 0.455 and 0.0982 in assay [2]; 0.0124 and 0.142 in assay [3]; -0.106 and 0.137 in assay [4]; 1.28 and 0.768 in assay [5]; 0.441 and 1.07 in assay [6]. In addition, the composite z-score in the assay on Lefty1 is 0.622 and 0.295; in [8], -0.19 and 0.017; in assay [10], 0.161 and 0.111; in assay [15], -0.0296 and -0.175; in assay [16], -0.0853 and 0.0807; with Torsin-1A (Homo sapiens) [17], 0.419 and -0.479. The composite z-score with Torsin-1A (Homo sapiens) [18] was 0.436 and 0.128; in assay [19] it was 0.713 and 1.03. Also, the z-score in [7] is -0.411 and -1; in [9] it was -0.415 (inactive) and 0.754 (inactive); in assay [11] it was -5.93 (inactive) and -0.403 (inactive); in [12], -0.793 (inactive); in [13], 2.48 (inactive) and -0.682 (inactive); in assay [14] it was -1.66 (inactive) and -0.836 (inactive).
For `C=CCN(C(=O)C1N(CCOCCO)C(=O)C2C(C(=O)O)C3C=CC21O3)C(C)(C)C` (stereo not given), the composite z-score in assay [1] is -0.673 and -0.976; in assay [2] it was -1.66 and -0.815; in assay [3] it was -0.324 and -0.708; in assay [4], -4.25 and -0.473; in assay [5] it was -2.09 and -1.58; in [6] it was -1.27 and -2.81. The composite z-score in the assay on Lefty1 was -1.43 and -1.07; in assay [8], -0.511 and -0.0854; in assay [10], -0.908 and -0.886; in assay [15] it was -0.875 and -0.873; in assay [16] it was -0.179 and -0.319; with Torsin-1A (Homo sapiens) [17], -1.93 and -2.63. For the same compound, the composite z-score with Torsin-1A (Homo sapiens) [18] is -2.59 and -1.82; in [19], -0.783 and -1.34. The z-score in [7] was -0.147 and -0.774; in assay [9], -0.352 (inactive) and 0.274 (inactive); in assay [11] it was -0.773 (inactive) and -0.325 (inactive); in assay [12], -0.000915 (inactive) and -1.27 (inactive); in assay [13] it was -0.627 (inactive) and 0.0605 (inactive); in assay [14], -0.581 (inactive) and 0.0532 (inactive).
